Bioassay records as filed in PubChem.
G9a block – G9a (human) methyltransferase inhibition. 350,000 tested, 8.8% active. Potency, µM (titrated, usually from 102 µM), for inactives: at the highest dose activity, negative = inhibition, hits mostly inhibitors. G9a H3K9 monomethylation, AlphaScreen, 2 h; also: potency is read from the fitted curve at half-maximal effect; % is scaled to controls: 0 for no effect and ±100 for the full control effect; nearly all actives have a fitted effect of over 75% in size
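G9a (20 nM) preincubated 15 min RT with compounds, then 500 nM biotinylated H3K9 peptide and 20 uM SAM added; 2 h RT reaction. Monomethyl-H3K9 product detected by AlphaScreen with anti-H3K9me1 antibody, streptavidin donor and anti-rabbit IgG acceptor beads.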
HP1b binding inh – blocks HP1-beta chromodomain binding to methylated histone tails; P83916; AlphaScreen HP1-beta / biotin-H3K9me3 peptide binding; Potency, µM (doses to about 114 µM), for the others: top-dose activity change, negative = inhibition, usual class: inhibitors; 390,000 tested, 0.56% active; AID 540317; also: potency is read from the fitted curve at half-maximal effect; nearly all actives have a fitted effect of over 70% in size
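Compound inhibition of the preformed complex between 50 nM HP1-beta and 50 nM biotinylated H3K9me3 peptide was read by AlphaScreen. Buffer was PBS pH 7.4 with 0.01% Tween-20. Incubations ran 30 min at room temperature, with 10 ug/mL donor/acceptor beads.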
CtBP-E1A inh – inhibitors of CtBP/E1A interaction | AlphaScreen GST-E1A/His-CtBP binding, 1536-well; stronger effect = lower value | activity change, % (test concentration not listed) | 340,000 tested, 0.49% active | AID 651724; in the data active = activity change below about -65%; inconclusive = mostly about -30% to -63%; also: % is scaled to controls: 0 for no effect and ±100 for the full control effect
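GST-E1A and His-tagged CtBP (125 nM each as 5X stock) were preincubated with pin-transferred compound for 2 h at 37 °C in the dark, then glutathione donor and nickel acceptor beads were added for 1 h before AlphaScreen reading.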
Six1-Eya2 inh – Six1/Eya2 interaction inhibition. Q15475+O00167. AID 651725. activity change, % (concentration not given with the values). AlphaScreen GST-Six1/His-Eya2 binding, biochemical; stronger effect = lower value. 360,000 tested, 0.56% active; in the data active = activity change below about -65%; inconclusive = mostly about -30% to -63%; also: % is scaled to controls: 0 for no effect and ±100 for the full control effect
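AlphaScreen with GST-Six1 and His-Eya2 (5X mix: 250 nM and 500 nM), glutathione donor and nickel acceptor beads; buffer 50 mM Tris pH 8.0, 300 mM NaCl, 1 mM TCEP; 1 h at 37 C in the dark.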
JMJD2A Tudor – blocks the human JMJD2A Tudor domain | 390,000 tested, 4.4% active | AlphaScreen JMJD2A-Tudor / H3K4me3 peptide binding | O75164 | Potency, µM (doses to about 114 µM), for the others: at the highest dose activity change, negative = inhibition, usual class: inhibitors; also: potency is read from the fitted curve at half-maximal effect; % is scaled to controls: 0 for no effect and ±100 for the full control effect; nearly all actives have a fitted effect of over 50% in size
Target sequence (O75164 whole entry, looked up, the tested form may be a part): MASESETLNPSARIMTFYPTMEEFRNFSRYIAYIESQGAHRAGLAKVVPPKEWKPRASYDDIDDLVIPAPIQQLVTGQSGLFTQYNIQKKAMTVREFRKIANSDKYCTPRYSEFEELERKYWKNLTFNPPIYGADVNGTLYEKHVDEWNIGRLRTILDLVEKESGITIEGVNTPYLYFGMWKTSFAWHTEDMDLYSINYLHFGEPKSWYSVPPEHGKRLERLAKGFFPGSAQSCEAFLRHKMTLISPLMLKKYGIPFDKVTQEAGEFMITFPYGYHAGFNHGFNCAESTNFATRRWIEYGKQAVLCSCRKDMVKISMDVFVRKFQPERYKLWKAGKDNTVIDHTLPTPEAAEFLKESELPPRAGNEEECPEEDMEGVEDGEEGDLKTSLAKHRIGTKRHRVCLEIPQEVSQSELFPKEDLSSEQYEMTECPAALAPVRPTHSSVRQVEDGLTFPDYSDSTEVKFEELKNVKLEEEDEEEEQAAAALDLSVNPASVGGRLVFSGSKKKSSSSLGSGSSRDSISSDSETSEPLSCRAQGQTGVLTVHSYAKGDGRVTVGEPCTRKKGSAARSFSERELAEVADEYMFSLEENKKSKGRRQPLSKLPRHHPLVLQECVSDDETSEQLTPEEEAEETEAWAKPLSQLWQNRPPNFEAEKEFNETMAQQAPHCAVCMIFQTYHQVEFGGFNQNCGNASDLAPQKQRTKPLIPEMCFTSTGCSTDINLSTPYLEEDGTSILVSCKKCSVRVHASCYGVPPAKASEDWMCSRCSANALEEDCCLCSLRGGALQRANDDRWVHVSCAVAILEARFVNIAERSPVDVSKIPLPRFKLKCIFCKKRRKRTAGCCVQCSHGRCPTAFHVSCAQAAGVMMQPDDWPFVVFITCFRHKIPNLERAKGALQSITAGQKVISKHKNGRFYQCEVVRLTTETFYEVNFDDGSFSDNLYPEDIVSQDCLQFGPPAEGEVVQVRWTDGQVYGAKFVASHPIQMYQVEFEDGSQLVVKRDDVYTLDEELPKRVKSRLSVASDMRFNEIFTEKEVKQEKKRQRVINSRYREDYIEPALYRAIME
BAZ2B block – blocks human BAZ2B. AlphaScreen BAZ2B-H3K14Ac peptide displacement. AID 504333. 360,000 tested, 4.4% active. Potency, µM (titrated, usually from 114 µM), without a hit: at the highest dose activity change, negative = inhibition, most hits filed as inhibitors; also: potency is read from the fitted curve at half-maximal effect; % is scaled to controls: 0 for no effect and ±100 for the full control effect; nearly all actives have a fitted effect of over 60% in size
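AlphaScreen displacement: compounds (up to 110uM) incubated 30 min at room temperature with a preformed 50 nM BAZ2B/50 nM biotinylated H3K14Ac peptide complex in PBS pH 7.4 with Tween-20. Donor and acceptor beads at 10 ug/mL final added, 20 min light-protected before reading.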
* marks the source's active call; other numbers are inactive results; ? = inconclusive; . = no result given; [ ] = another dose, or the depositor's remark. Compounds with a hit are over-represented: about 10% of the library has one in this group of screens. Unless noted, calls follow the shape of the dose curve; as a rule, active = well fitted inhibition curve with a large enough effect; inconclusive = small, poorly fitted or top-dose-only effect; inactive = no such curve, though single readings can be large or run the other way.

SMILES	G9a block	HP1b binding inh	CtBP-E1A inh	Six1-Eya2 inh	JMJD2A Tudor	BAZ2B block
Cc1ccc(-c2cnc(SCCNC(=O)c3ccco3)[nH]2)cc1	45µM*	0%	-11	1	-21%	-34%
CC(C)c1ccc(NC(=O)C(NS(=O)(=O)c2ccc3c(c2)CCC(=O)N3)c2ccccc2)cc1 (centres undefined)	-4%[59 µM]	6%	.	.	-27%	-12%
CC(=O)n1cc(Nc2ccccc2C(=O)O)c2ccccc21	40µM*	15%	2	0	-20%	5%
Cc1cc(C(=O)c2ccc(C(C)(C)C)cc2)c(NC(=O)CCl)s1	32µM*	-11%	-5	-5	?	-32%
COc1cccc(/C=N/NC(=O)CNC(=O)c2cccnc2)c1O	26%	48%	-87*	-71*	-20%	-2%
COc1ccc(C(=O)n2nc(-c3cccnc3)nc2NCc2ccccc2)cc1OC	3%[59 µM]	35%	.	.	-2%	-10%
CCC(C)NCCOCCOc1ccc(Cl)cc1Br (centres undefined)	2.2µM*	-19%	-4	-19	2.5µM*	-22%
COc1ccc(/C=N\NC(=O)c2cc(O)c(O)c(O)c2)cc1COc1ccc(C(=O)OCC(C)C)cc1	22µM*	-7%	.	-28	?	56µM*
Cc1ccc(CNc2ccc(N3CCOCC3)cc2)cc1	28µM*	?	-13	?	45µM*	32µM*
Clc1ccc(OCc2nc(-c3ccc(Br)o3)no2)cc1	-16%	31%	26	11	36%	4%
CCN1CCN(CCC(=O)Nc2cc(C)ccc2C)CC1	5%	32%	6	1	-10%	-1%
CCC(=O)Nc1c(C)c(CC)nc2ccccc12	-5%[12.7 µM]	36%	4	-2	-10%	-5%
Cc1ccc(Cl)cc1-n1ncc2c(NCCC3=CCCCC3)ncnc21	37%[59 µM]	40%	.	.	3%	11%
CCn1c(C)nc2cc(C(=O)NNC(=S)Nc3ccc(Cl)cc3)ccc21	?	21%	.	-5	-21%	2%
CC(C)(C)c1cc(Br)c(O)c(N=Nc2ccc(S(=O)(=O)N3CCOCC3)cc2)c1	14µM*	?	?	?	5.6µM*	7.9µM*
Cc1ccc(NC(=S)NNC(=O)c2ccc(N3CCOCC3)c([N+](=O)[O-])c2)cc1Cl	22µM*	?	-14	-18	25µM*	?
COc1cccc(-n2c(=O)c3sc4ccccc4c3n(CC(=O)Nc3ccc(F)cc3F)c2=O)c1	-27%[59 µM]	29%	.	.	-12%	-17%
CCc1[nH]c(=S)c(C#N)c(-c2ccccc2)c1C(=O)OC	16µM*	20%	0	4	?	-6%
COc1cccc2sc(N(CCCN(C)C)C(=O)c3ccc(S(=O)(=O)N4CCc5ccccc5C4)cc3)nc12	?	-9%	-17	-26	?	?
CCC(=O)NC(=S)NNC(=O)c1ccc([N+](=O)[O-])cc1	?	5%	8	0	79µM*	15%[57.1 µM]
COc1cc(Cn2c(=O)sc3ccccc32)ccc1OCCC(C)C	94%[59 µM]	83%	.	.	46%	62%
COCCNC(=O)CSc1nc2ccccc2nc1Cc1ccc(C)cc1	4%[59 µM]	30%[57 µM]	.	.	-2%	5%
COc1ccc(CC(=O)NC(C)c2nnc(SCC(=O)c3ccc(Br)cc3)n2C)cc1 (centres undefined)	40µM*	10%	3	-1	-11%	-25%
CCOc1ccc(C(=O)NCCn2cc(SCC(=O)Nc3cc(C)on3)c3ccccc32)cc1	-7%[59 µM]	19%	-1	-3	-19%	79µM*
Nc1cc(=O)nc(SCC(=O)Nc2ccc(F)cc2)n1-c1ccccc1Cl	-3%[59 µM]	39%	.	.	0%	-18%
SMILES	G9a block	HP1b binding inh	CtBP-E1A inh	Six1-Eya2 inh	JMJD2A Tudor	BAZ2B block
Cc1ccc(CCNC(=O)c2c(C)oc3ncnc(N4CCOCC4)c23)cc1	2%[59 µM]	42%	.	.	-2%	13%[57.1 µM]
CN(C)c1cccc(NC2=CC(=[N+]3CCOCC3)CC(C)(C)C2)c1	11µM*	-7%	-6	-2	89µM*	?
COc1ccc(Nc2nc(-c3ccc4c(c3)NC(=O)CO4)cs2)cc1	45µM*	?	-7	-13	?	-26%
O=C(N/N=C/c1cccnc1)c1cc(O)c(O)c(O)c1	32µM*	?	-26	0	28µM*	45µM*
O=C(O)CCc1nn2c3ccccc3n(CC(=O)O)c2nc1=O	50µM*	22%	-8	-16	-1%	2%
O=C1C2=C(NC(=S)NC2c2ccc(Cl)cc2)NC(c2ccc(Cl)cc2)N1c1ccc(Cl)cc1 (centres undefined)	50µM*	18%	1	-4	?	?
CCc1ccc(-c2cc(C)no2)cc1S(=O)(=O)N1CCN(c2ccccc2OC)CC1	13%	31%	-79*	?	-29%	-27%
CCN(CC)CCNS(=O)(=O)c1ccc(Cl)cc1	?	29%	5	1	-8%[57.1 µM]	3%
O=C(Nc1ccc(N2CCOCC2)cc1)Nc1ccc2nc(-c3ccco3)c(-c3ccco3)nc2c1	1.8µM*	-17%	?	?	?	5%
COC(=O)C(CCSC)NC(=O)c1cc2c(n(-c3ccc(Cl)cc3)c1=O)CCCC2=O (centres undefined)	-24%[59 µM]	14%	.	.	-11%	-7%
Cc1ccc(S(=O)(=O)Cc2nc(-c3ccc(C(=O)NCc4ccccc4)cc3)oc2C)cc1	-22%[59 µM]	17%	.	.	-12%	-2%
CN1CCN(C(=S)Nc2cc([N+](=O)[O-])ccc2Cl)CC1	3.2µM*	-4%	2	7	?	-28%
CC(=O)c1cnc(N(C)C)s1	-12%[59 µM]	76%	3	-2	12%	30%
Cc1nnc(NC(=O)c2cccc(S(=O)(=O)N3CC(c4ccccc4)CC3=O)c2)s1 (centres undefined)	50µM*	44%	-4	8	-8%	6%
Fc1ccccc1C1c2cccn2CCN1C(=S)Nc1ccc(Br)cc1 (centres undefined)	25µM*	20%	-5	-17	-23%	-4%
CC(C)(C)c1ccc(OCC(=O)NN2Cc3ccccc3C2=N)cc1	50µM*	52%	12	-6	-2%	-14%
CN(C)c1ccc(-c2nn3c(-c4ccc(Cl)cc4)nnc3s2)cc1	-34%	56%	12	14	-22%	14%
Cc1[nH][nH]c(=O)c1C(c1ccc(-c2cccc(Cl)c2)o1)c1c(C)[nH][nH]c1=O	.	?	-18	2	45µM*	40µM*
CCOC(=O)c1[nH]c(C)c(CCC(=O)Nc2cccc(C(F)(F)F)c2)c1C	-2%[59 µM]	16%[57 µM]	.	.	-23%	0%
Cc1cc(NC(=O)c2cccc(Oc3ccccc3)c2)n[nH]1	-37%	39%	0	0	-24%	?
COc1ccc(C(=O)NCc2ccc3c(c2)CCN3C(C)=O)cc1OC	4%[59 µM]	19%	.	.	-3%	-13%
Cc1ccc(-n2c(O)c(/C=N/c3ncn[nH]3)c3ccccc3c2=O)cc1	15%[12.7 µM]	8%	-14	-23	-21%	?
